The results in this text go back to PubChem BioAssay (NCATS).

Assay [1] deals with Rap guanine nucleotide exchange factor 3 (Homo sapiens) (UniProt O95398). In words: Confirmatory qHTS for antagonist of cAMP-regulated guanine nucleotide exchange factor 3 (EPAC1) (AID 1645880). Further: nearly all actives have a fitted effect of over 55% in size. Further: potency means the concentration at half of the fitted maximal effect. The gist of the method:
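Released BODIPY-GDP fluoresces less than Rap1-bound BODIPY-GDP; the signal is followed at 480/540 nm at 5-min intervals over 30 min, after 5 min at room temperature. Reactions contain 100 nM EPAC1, 250 nM RAP1B-BODIPY-GDP and 50 uM GDP; results are normalized to ATA and DMSO.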

Assay [2] shares this target. In words: Confirmatory qHTS for agonist of cAMP-regulated guanine nucleotide exchange factor 3 (EPAC1) (AID 1645881).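 Further: EPAC1 catalysed release of BODIPY-GDP from Rap1B seen as fluorescence loss; 100% = effect of cAMP agonist control; nearly all actives have a fitted effect of over 75% in size.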
Assay [3] concerns the target Rap guanine nucleotide exchange factor 4 (Homo sapiens) (UniProt Q8WZA2). In words: Confirmatory qHTS for agonist of cAMP-regulated guanine nucleotide exchange factor 4 (EPAC2) (AID 1645884).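 Further: nucleotide exchange releases bodipy-GDP from Rap1 and this lowers its fluorescence; on the % scale 0 is the no-effect control and ±100 the full control effect; nearly all actives have a fitted effect of over 65% in size.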
Assay [4] has the same target. In words: Confirmatory qHTS for antagonist of cAMP-regulated guanine nucleotide exchange factor 4 (EPAC2) (AID 1645885). Further: nearly all actives have a fitted effect of over 25% in size. Further: potency means the concentration at half of the fitted maximal effect. On activity change, negative = inhibition: on the % scale 0 is the no-effect control and ±100 the full control effect.
Assay [5] deals with Rap guanine nucleotide exchange factor 3 (Homo sapiens) (UniProt O95398). In words: Counterscreen qHTS for antagonist of cAMP-regulated guanine nucleotide exchange factor 3 (EPAC1) (AID 1645888). Further: % of control where 0% means no effect. The gist of the method: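 Rap1B-BODIPY-GDP 250 nM + GDP 50 uM; cpds 7-pt, final 9.74 nM–152 uM (activator mode) or from 7.32 nM upwards (inhibitor mode); RT; FI 480/540 nm at 5 and 30 min, then ± cAMP, reread.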

Inconclusive results are not listed. Unmarked numbers belong to inactive results. Activity calls are given as the source filed them. The call rests on the fitted dose curve; in most records, active means well fitted curve in the direction sought with a large enough effect; inconclusive means small, poorly fitted or top-dose-only effect, or another doubt; inactive means no such curve, though single readings can be large; an effect the other way counts as inactive or inconclusive.

Sequence of Rap guanine nucleotide exchange factor 3 (Homo sapiens) (O95398 whole entry, looked up): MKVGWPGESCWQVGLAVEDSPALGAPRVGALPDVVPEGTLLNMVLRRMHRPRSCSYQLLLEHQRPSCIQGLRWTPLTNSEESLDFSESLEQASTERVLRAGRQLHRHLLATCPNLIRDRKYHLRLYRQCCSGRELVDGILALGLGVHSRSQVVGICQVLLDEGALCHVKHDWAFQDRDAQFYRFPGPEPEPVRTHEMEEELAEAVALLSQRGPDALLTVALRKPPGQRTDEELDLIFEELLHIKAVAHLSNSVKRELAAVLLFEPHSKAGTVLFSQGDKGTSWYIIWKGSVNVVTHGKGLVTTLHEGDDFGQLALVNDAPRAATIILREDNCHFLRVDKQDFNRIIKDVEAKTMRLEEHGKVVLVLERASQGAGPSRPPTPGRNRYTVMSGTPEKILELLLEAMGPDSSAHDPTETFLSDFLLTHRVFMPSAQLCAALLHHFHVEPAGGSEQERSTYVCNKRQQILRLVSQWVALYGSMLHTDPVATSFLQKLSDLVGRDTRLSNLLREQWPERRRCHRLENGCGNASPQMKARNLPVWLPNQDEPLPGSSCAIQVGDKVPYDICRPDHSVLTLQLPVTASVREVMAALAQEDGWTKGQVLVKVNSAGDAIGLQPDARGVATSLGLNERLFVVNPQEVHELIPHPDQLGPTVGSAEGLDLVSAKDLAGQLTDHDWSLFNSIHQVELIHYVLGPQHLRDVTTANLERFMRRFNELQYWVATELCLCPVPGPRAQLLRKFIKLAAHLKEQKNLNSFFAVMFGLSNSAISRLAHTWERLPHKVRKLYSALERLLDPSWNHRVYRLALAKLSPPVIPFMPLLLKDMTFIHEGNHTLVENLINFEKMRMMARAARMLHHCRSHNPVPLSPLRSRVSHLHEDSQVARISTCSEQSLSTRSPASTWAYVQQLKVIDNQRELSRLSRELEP
Sequence of Rap guanine nucleotide exchange factor 4 (Homo sapiens) (Q8WZA2 whole entry, looked up): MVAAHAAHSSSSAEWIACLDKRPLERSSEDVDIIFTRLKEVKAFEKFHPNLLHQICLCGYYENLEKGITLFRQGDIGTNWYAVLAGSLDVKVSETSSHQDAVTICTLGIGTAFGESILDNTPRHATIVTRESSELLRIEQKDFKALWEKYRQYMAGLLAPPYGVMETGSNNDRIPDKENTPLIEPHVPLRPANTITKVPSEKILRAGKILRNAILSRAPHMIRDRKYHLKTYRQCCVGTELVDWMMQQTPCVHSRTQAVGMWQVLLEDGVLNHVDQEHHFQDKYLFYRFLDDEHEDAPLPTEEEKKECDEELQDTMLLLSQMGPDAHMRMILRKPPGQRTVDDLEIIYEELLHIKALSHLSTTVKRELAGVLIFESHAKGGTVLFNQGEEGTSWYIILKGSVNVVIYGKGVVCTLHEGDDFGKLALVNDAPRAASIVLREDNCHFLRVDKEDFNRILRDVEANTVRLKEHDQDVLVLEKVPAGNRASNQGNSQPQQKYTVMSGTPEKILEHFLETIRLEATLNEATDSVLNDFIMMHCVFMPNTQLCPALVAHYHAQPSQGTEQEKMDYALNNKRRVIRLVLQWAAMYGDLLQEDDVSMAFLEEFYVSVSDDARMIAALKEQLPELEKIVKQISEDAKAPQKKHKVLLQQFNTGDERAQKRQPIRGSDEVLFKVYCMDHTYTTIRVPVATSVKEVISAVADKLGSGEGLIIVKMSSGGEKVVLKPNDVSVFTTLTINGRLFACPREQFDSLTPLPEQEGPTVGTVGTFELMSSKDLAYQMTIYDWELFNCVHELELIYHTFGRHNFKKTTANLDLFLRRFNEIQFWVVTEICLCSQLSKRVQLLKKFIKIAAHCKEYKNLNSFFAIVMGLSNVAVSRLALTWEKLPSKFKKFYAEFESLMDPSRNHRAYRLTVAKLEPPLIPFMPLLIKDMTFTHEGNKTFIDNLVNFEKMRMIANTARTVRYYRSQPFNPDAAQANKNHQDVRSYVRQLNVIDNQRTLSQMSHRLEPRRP

Turning to `CC(C(=O)Nc1ccccc1-c1ccccc1)N1CCN(C(=O)c2ccccc2)CC1` (stereo not given), the Potency entry in assay [1], in assay [2] and in assay [4] was “inactive” in each case. In addition, the activation in assay [3] was 12.7% [at 17.1 µM, percent relative to cAMP agonist control]. In addition, the activity change, negative = inhibition in assay [5] was 16.7% [at 30.8 µM].
As for `Cc1cscc1-c1ccc(C(=O)Nc2c(C)cccc2C)o1`, the Potency entry in assay [1], in assay [2] and in assay [4] was “inactive” each time. In addition, in assay [3], the activation was 7.37% [at 17.1 µM, percent relative to cAMP agonist control]. Also, the activity change, negative = inhibition in assay [5] is -5.01% [at 30.8 µM].
Turning to `Cc1cc2[nH]c(=O)c(=O)[nH]c2cc1S(=O)(=O)Nc1cccc(Cl)c1`, the Potency in assay [1] was 42.6 µM (active). Besides, the Potency entry in assay [2], in assay [3], in assay [4] and in assay [5] was “inactive” throughout.
Take `Cc1ccc(S(=O)(=O)NC(=O)Cn2nnc(-c3ccccc3)c2COc2ccc3ccccc3c2)cc1`: the Potency in assay [1] was 19 µM (active). For the same molecule, the Potency entry in assay [2], in assay [3], in assay [4] and in assay [5] was “inactive” each time.
Take `CSc1nc(N2CCOCC2)c2c3c(sc2n1)CCC3`: the Potency result in assay [1], in assay [2], in assay [3], in assay [4] and in assay [5] was “inactive” throughout.
As to `COc1ccc(C(CC(=O)N2CCOCC2)c2c(OC)cc(OC)c3c(-c4ccccc4)cc(=O)oc23)cc1` (stereo not given), in assay [1], the Potency is 37.9 µM (active). Besides, the Potency result in assay [2], in assay [3], in assay [4] and in assay [5] was “inactive” in each case.
Consider `Cc1cc(C)c(NC(=O)Cn2c(=O)n(Cc3ccc(C(=O)NCc4ccco4)cc3)c(=O)c3sccc32)c(C)c1`, for which the Potency in assay [1] was 75.7 µM (active). Moreover, the Potency result in assay [2], in assay [3], in assay [4] and in assay [5] was “inactive” in each case.
For `Cn1cccc1C(=O)NC(=O)COC(=O)c1cc(S(=O)(=O)N2CCCCC2)ccc1Cl`, the Potency entry in assay [1], in assay [2], in assay [3], in assay [4] and in assay [5] was “inactive” in each case.
Take `COc1ccccc1C(=O)NC(=O)COC(=O)C1CC1`: the Potency result in assay [1], in assay [2], in assay [3], in assay [4] and in assay [5] was “inactive” throughout.
On to `Cc1ccccc1OCCn1cnc2c(N)ncnc21`, for which the Potency result in assay [1], in assay [2], in assay [3], in assay [4] and in assay [5] was “inactive” each time.
As for `CC1(C(=O)NS(=O)(=O)c2cccc(Cl)c2)CCN1C(=O)C1(c2ccc(Cl)cc2)CC1` (stereo not given), the Potency in assay [1] was 31.6 µM (active). The Potency result in assay [2] and in assay [4] was “inactive” throughout. The activation in assay [3] is 2.34% [at 17.1 µM, percent relative to cAMP agonist control]. In assay [5], the activity change, negative = inhibition is -16.3% [at 30.8 µM].
For `CCOC(=O)C1=C(CSc2nc3ccccc3s2)NC(=O)NC1c1ccc(OC)cc1` (stereo not given), the Potency result in assay [1], in assay [2], in assay [3] and in assay [5] was “inactive” in each case. For the same molecule, in assay [4], the outcome was “inactive; activator; fitted 0.12 uM [at 12.7 µM]”.
Consider `COC(=O)c1cc2oc(C)cc2n1Cc1ccccc1Cl`, for which the Potency entry in assay [1], in assay [2], in assay [3], in assay [4] and in assay [5] was “inactive” throughout.
As for `Cc1ccc(NC(=O)c2ccc(S(=O)(=O)N3CCCCCC3)cc2)nc1`, the Potency entry in assay [1], in assay [2] and in assay [4] was “inactive” in each case. Moreover, the activation in assay [3] is 5.15% [at 17.1 µM, percent relative to cAMP agonist control]. The activity change, negative = inhibition in assay [5] was -5.55% [at 30.8 µM].
For the molecule `COc1cc(Nc2nc(SCc3cccc(Cl)c3)nc3ccccc23)cc(OC)c1`, the Potency result in assay [1], in assay [2], in assay [3] and in assay [5] was “inactive” in each case. The Potency in assay [4] is 0.151 µM (active).
With `Fc1ccc(C(Nc2ccccn2)c2c[nH]c3ccccc23)cc1` (stereo not given), the Potency entry in assay [1], in assay [2] and in assay [4] was “inactive” throughout. The activation in assay [3] was 7.5% [at 17.1 µM, percent relative to cAMP agonist control]. The activity change, negative = inhibition in assay [5] is -2.83% [at 30.8 µM].
For the molecule `CNc1nc(-c2ccc(OC)cc2)c(-c2ccc(OC)cc2)s1`, the Potency entry in assay [1], in assay [2], in assay [3] and in assay [5] was “inactive” throughout. Besides, in assay [4], the Potency was 23.9 µM (active).
Turning to `CCCCCCOC(=O)C(C#N)c1nc2ccccc2nc1N1CCOCC1` (stereo not given), the Potency in assay [1] and in assay [4] was 75.7 µM (active) in each case. Moreover, the Potency entry in assay [2], in assay [3] and in assay [5] was “inactive” in each case.
Turning to `O=C(/C=C/c1ccco1)c1cccc([N+](=O)[O-])c1`, in assay [1], the Potency is 42.6 µM (active). Besides, the Potency result in assay [2], in assay [3], in assay [4] and in assay [5] was “inactive” throughout.
As for `Cc1c(Br)c(=O)oc2c(Br)c(O)c(O)cc12`, in assay [1], the Potency was 3.16 µM (active). For the same molecule, the Potency entry in assay [2] and in assay [4] was “inactive” in each case. Also, in assay [3], the activation was 9.71% [at 17.1 µM, percent relative to cAMP agonist control]. In addition, the activity change, negative = inhibition in assay [5] was 21.7% [at 30.8 µM].
Regarding `CN1CCN(C2=C(Cl)C(=O)c3ccccc3C2=O)CC1`, the Potency in assay [1] was 25.1 µM (active). The Potency entry in assay [2] and in assay [4] was “inactive” throughout. The activation in assay [3] is 11% [at 17.1 µM, percent relative to cAMP agonist control]. Besides, the activity change, negative = inhibition in assay [5] was 17.9% [at 30.8 µM].
On to `CCn1c(CSc2nc3ccccc3s2)nnc1SCC(=O)c1ccc(O)c(O)c1`, for which the Potency result in assay [1], in assay [2], in assay [3], in assay [4] and in assay [5] was “inactive” each time.
Consider `COc1ccc(N2CCN(S(=O)(=O)c3cc4c(cc3C)NC(=O)CO4)CC2)cc1`, for which the Potency result in assay [1], in assay [2], in assay [3], in assay [4] and in assay [5] was “inactive” each time.
With `CCN(CC)C(=S)Oc1c(Cl)cccc1Cl`, the Potency entry in assay [1], in assay [2] and in assay [4] was “inactive” each time. In addition, the activation in assay [3] is 7.01% [at 17.1 µM, percent relative to cAMP agonist control]. Moreover, in assay [5], the activity change, negative = inhibition was -19.4% [at 30.8 µM].
